# Laboratory results from PubChem BioAssay (NCATS).
# Inconclusive results are not listed. Activity calls are given as the source filed them. The call rests on the fitted dose curve; in most records, active means well fitted cell-killing curve with a large enough effect; inconclusive means small, poorly fitted or top-dose-only effect, or effect the other way; inactive means no such curve, though single readings can be large or run the other way.
# Assay: Quantitative High-Throughput drug screen in 47 multiple myeloma cell lines against the NCATS MIPE library collection: VP6_DJ cell viability assay (AID 1919867); further: nearly all actives have a fitted effect of over 40% in size
# Details: ATP luminescence, 48 h; series mostly up to 45.8 µM; viability (% of DMSO): at the top concentration
# Outline: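 500 cells/well per myeloma line exposed to pinned MIPE 4.0 compounds for 48 h at 37 °C, 5% CO2. Viability read as ATP by CellTiter-Glo luminescence, normalised to DMSO-only (100%) and media-only (0%) wells.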
# Potency means the concentration at half of the fitted maximal effect.
Compound,viability (% of DMSO),Potency
Nc1nc(F)nc2c1ncn2[C@@H]1O[C@H](COP(=O)(O)O)[C@@H](O)[C@H]1O,125% (inactive),
Cc1cccc(Nc2nc(-c3ccncc3)cs2)c1,,18.7 µM (active)
Nc1ncnc2ccccc12,143% (inactive),
CS(=O)c1ccc(-c2nc(-c3ccc(F)cc3)c(-c3ccncc3)[nH]2)cc1 (stereo not drawn),,7.62 µM (active)
CC(C)(C)Cn1c(N)nc2ccc(-c3[nH]c(C(C)(C)C)nc3-c3ccc(F)cc3)nc21,,16.6 µM (active)
COc1ccc2c(Oc3ccc(NC(=O)c4c(C)n(CC(C)(C)O)n(-c5ccccc5)c4=O)cc3F)ccnc2c1,,11.8 µM (active)
O=C(O)c1cc(O)c2c(c1)C(=O)c1cccc(O)c1C2=O,151% [at 92.2 µM] (inactive),
NC(=O)c1ccc2nc(-c3ccc(Oc4ccc(Cl)cc4)cc3)[nH]c2c1,,6.62 µM (active)
O=C(O)CCC1CCC(c2cc(F)ccc2F)(S(=O)(=O)c2ccc(Cl)cc2)CC1 (stereo not drawn),,4.69 µM (active)
CC[C@H]1OC(=O)[C@H](C)C(=O)[C@H](C)[C@@H](O[C@H]2O[C@H](C)C[C@H](N(C)C)[C@@H]2O)[C@](C)(OC)C[C@@H](C)C(=O)[C@H](C)[C@H]2N(CCCCn3cnc(-c4cccnc4)c3)C(=O)O[C@]12C,,11.8 µM (active)
CC(C)C[C@H](CC(=O)O)C(=O)N[C@@H](Cc1c[nH]c2ccccc12)C(=O)N[C@@H](C)c1ccccc1,153% (inactive),
COc1ccc(C2CC(c3ccccc3)=NN2c2ccc(S(N)(=O)=O)cc2)cc1 (stereo not drawn),,16.6 µM (active)
COc1cccc2c1CCCC2CCCN1CCN(C2CCCCC2)CC1 (stereo not drawn),,16.6 µM (active)
O=C(OCC#CCSc1nnc(-c2cccc3ccccc23)o1)c1cc2ccccc2s1,125% (inactive),
CN(C[C@@H]1COCCO1)S(=O)(=O)Nc1ccc2ccc3ncc(-c4cnn(C)c4)cc3c(=O)c2c1,,2.96 µM (active)
O=C(Nc1cccc(Br)c1)c1cccc(S(=O)(=O)N2CCCCCC2)c1,,16.6 µM (active)
O=C1Nc2ccc(Cl)cc2C(C#CC2CC2)(C(F)(F)F)O1 (stereo not drawn),,16.6 µM (active)
CN1CCN(CCOc2cc(OC3CCOCC3)c3c(Nc4c(Cl)ccc5c4OCO5)ncnc3c2)CC1,,4.18 µM (active)
CCC(CC)[C@H](NC(C)=O)[C@@H]1[C@H](O)[C@@H](C(=O)O)C[C@@H]1N=C(N)N,,4.18 µM (active)
NC(=O)c1cccc(-c2cc(Nc3ccc(OC(F)(F)F)cc3)ncn2)c1,,14.8 µM (active)
CC(=O)OC1C(C)OC(Oc2c(-c3ccc(O)cc3)oc3cc(O)cc(O)c3c2=O)C(O)C1OC(C)=O (stereo not drawn),84.4% (inactive),
CC1(C)Cc2c(sc(NC(=S)NC(=O)c3ccccc3)c2C(=O)O)CO1,,8.33 µM (active)
COc1cccc(-c2cc(=O)c3ccccc3o2)c1N,,1.32 µM (active)
